The panel holds about 83,000 compounds, 20% with a hit somewhere; the sample as a whole holds those more often.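 Testing used 96-well plates and a 48-hour single-concentration exposure. Example: -40 means 40% of the starting cells died.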 Values without a mark were called inactive. The source made the active and inactive calls. Rule for the calls: active = growth percent below 10; inactive = the rest.

Among the test systems are HCT-15 colon; HT29 colon; SNB-75 CNS; SNB-19 CNS; U251 CNS; PC-3 prostate; SK-MEL-5 melanoma; UACC-62 melanoma; LOX IMVI melanoma; SK-MEL-28 melanoma.
Test in all cases: NCI-60 one-dose screen, 48 h (100 = growth as untreated, 0 = no growth, -100 = all killed)
Holding throughout (settings): 10 µM unless noted

`CCN(CC)c1ccc(/C=C2/NC(=O)NC2=O)cc1`: the growth in the test on HCT-15 colon is 36.6%; with HT29 colon, 16.5%; in the test on SNB-75 CNS it was 59.1%; with SNB-19 CNS, 61.1%; in the test with U251 CNS, 44.7%; in the test with PC-3 prostate it was 65.8%. The growth in the test with SK-MEL-5 melanoma was -7.83% (active); in the test with UACC-62 melanoma, 11.7%; with LOX IMVI melanoma it was 46.4%; with SK-MEL-28 melanoma, 66.6%.
On to `C=CCN1C(=O)/C(=c2\sc3n(c2=O)C2C(NN=3)N(CC)C(=O)N2CC)c2ccccc21` (stereo not given), for which the growth is 15.7% in the test with HCT-15 colon; 6.59% (active) in the test with HT29 colon; 23.8% in the test with SNB-75 CNS; 26.8% in the test with SNB-19 CNS; 22.8% with U251 CNS; 22% with PC-3 prostate. Moreover, the growth in the test with SK-MEL-5 melanoma was 18.5%; with UACC-62 melanoma, 26.1%; in the test with LOX IMVI melanoma, 28.9%; with SK-MEL-28 melanoma, 62.4%.
For the molecule `COc1cc(C2CC(c3ccc(Cl)cc3)=NN2C(C)=O)ccc1Oc1nc2c(c(=O)n(C)c(=O)n2C)n1C` (stereo not given), the growth in the test on HCT-15 colon is 88.5%; in the test with HT29 colon, 73.8%; with SNB-75 CNS, 75%; with SNB-19 CNS, 59.8%; in the test on U251 CNS, 80.7%; in the test with PC-3 prostate it was 75.6%. The growth in the test with SK-MEL-5 melanoma was 55.6%; in the test with UACC-62 melanoma, 75.9%; in the test with LOX IMVI melanoma, 64.5%; in the test with SK-MEL-28 melanoma, 86.6%.
Take `Oc1c(C(Nc2cccc3ccccc23)c2ccccc2)ccc2cccnc12` (stereo not given): the growth in the test with HCT-15 colon was 28.1%; with HT29 colon it was 29.3%; with SNB-75 CNS it was 72.2%; with SNB-19 CNS, 51.7%; in the test on U251 CNS, 20.6%; in the test with PC-3 prostate, 38.1%. Further, the growth in the test with SK-MEL-5 melanoma is 43.9%; in the test on UACC-62 melanoma, 14.7%; with LOX IMVI melanoma it was 15.3%; in the test on SK-MEL-28 melanoma, 57.6%.
For `O=C1Nc2ccccc2/C1=C\c1nc(C2CCN(S(=O)(=O)c3ccc(F)cc3)CC2)n2ccccc12`, the growth with HCT-15 colon is 90.5%; with HT29 colon it was 67.7%; in the test with SNB-75 CNS it was -10.4% (active); with SNB-19 CNS, -6.15% (active); in the test on U251 CNS it was 41.3%; with PC-3 prostate, 65.6%. Also, the growth in the test with SK-MEL-5 melanoma was 75.3%; in the test with UACC-62 melanoma, 39.1%; with LOX IMVI melanoma, 49.2%; with SK-MEL-28 melanoma, 60.3%.
With `Clc1ccc(-c2nc(-c3cccs3)no2)cc1`, the growth in the test with HCT-15 colon is 106%; in the test on HT29 colon, 96%; in the test on SNB-75 CNS it was 88.6%; with SNB-19 CNS, 105%; with U251 CNS, 84.6%; in the test with PC-3 prostate it was 84.4%. The growth in the test on SK-MEL-5 melanoma was 87.9%; with UACC-62 melanoma, 88.1%; in the test on LOX IMVI melanoma, 94.7%; with SK-MEL-28 melanoma it was 112%.
On to `COc1ccc(-c2cc(C(=O)Nc3ccc(C)cc3)nc3[nH]c(=O)sc23)cc1`, for which the growth with HCT-15 colon is 63.8%; in the test with HT29 colon, 81.4%; with SNB-75 CNS, 102%; with SNB-19 CNS it was 57.7%; in the test on U251 CNS, 56.2%; with PC-3 prostate, 73.8%. Further, the growth in the test with SK-MEL-5 melanoma is 37.2%; in the test on UACC-62 melanoma, 31.3%; in the test on LOX IMVI melanoma, 77.7%; in the test with SK-MEL-28 melanoma it was 70%.
As to `COc1cc(NC(=O)CSc2nc3ccc(Cl)cc3c(=O)n2-c2ccccc2)cc(OC)c1OC`, the growth in the test on HCT-15 colon was 99.6%; with HT29 colon, 110%; in the test with SNB-75 CNS, 71.6%; with SNB-19 CNS it was 99.9%; in the test with U251 CNS, 92.5%; in the test with PC-3 prostate, 80.6%. Besides, the growth in the test with SK-MEL-5 melanoma was 83.8%; in the test with UACC-62 melanoma, 75%; with LOX IMVI melanoma, 90.8%; with SK-MEL-28 melanoma, 97.2%.
For the molecule `Cc1ccc(NC(=O)c2cc(NCc3cc(O)ccc3O)ccc2O)cc1`, the growth is 86.3% in the test on HCT-15 colon; 82.9% in the test on HT29 colon; 97.8% with SNB-75 CNS; 99.8% with SNB-19 CNS; 95.4% in the test with U251 CNS; 74% in the test on PC-3 prostate. Moreover, the growth in the test with SK-MEL-5 melanoma is 88.6%; in the test with UACC-62 melanoma, 81.9%; in the test with LOX IMVI melanoma, 94.7%; with SK-MEL-28 melanoma it was 108%.
As to `Cc1c(C(=O)CCl)c(=O)n(-c2ccccc2)n1C`, the growth was 40% in the test with HCT-15 colon; 36.2% with HT29 colon; 76.3% in the test on SNB-75 CNS; 94.5% in the test with SNB-19 CNS; 65.8% in the test with U251 CNS; 55.5% in the test with PC-3 prostate. Moreover, the growth is 87.9% with SK-MEL-5 melanoma, 74.1% with UACC-62 melanoma, 62% with LOX IMVI melanoma and 65% in the test with SK-MEL-28 melanoma.
Take `CCC(=O)OCc1ccc(OC)cc1`: the growth with HCT-15 colon is 108%; in the test with HT29 colon, 102%; with SNB-75 CNS, 104%; in the test with SNB-19 CNS, 100%; in the test with U251 CNS, 97.3%; with PC-3 prostate, 88.1%. The growth was 108% with SK-MEL-5 melanoma, 105% in the test on UACC-62 melanoma, 98% in the test with LOX IMVI melanoma and 111% in the test with SK-MEL-28 melanoma.
For the molecule `CN1C(=O)N(C)C2C1NN=c1s/c(=C\c3ccsc3)c(=O)n12` (stereo not given), the growth in the test with HCT-15 colon was 24.7%; in the test with HT29 colon, 9.4% (active); in the test on SNB-75 CNS it was -7.65% (active); in the test on SNB-19 CNS, 39.6%; with U251 CNS, 30.6%; in the test on PC-3 prostate, 38.5%. Moreover, the growth with SK-MEL-5 melanoma is 41.6%; in the test on UACC-62 melanoma, 28.3%; with LOX IMVI melanoma, 37.7%; in the test on SK-MEL-28 melanoma, 67.8%.
As for `CC(C)(C)c1ccc(OC(=O)Nc2ccccc2)cc1`, the growth with HCT-15 colon was 104%; in the test with HT29 colon, 101%; in the test on SNB-75 CNS it was 106%; in the test with SNB-19 CNS, 109%; in the test with U251 CNS it was 101%; with PC-3 prostate, 96.3%. The growth in the test on SK-MEL-5 melanoma was 104%; with UACC-62 melanoma it was 110%; in the test on LOX IMVI melanoma, 102%; with SK-MEL-28 melanoma, 122%.
Regarding `COc1ccc(-c2nn(C(=O)NCCN(C)C)cc2-c2ccncc2)cc1Cl`, the growth with HCT-15 colon is 33.5%; with HT29 colon, 15.3%; with SNB-75 CNS, -20% (active); with SNB-19 CNS it was 54.8%; in the test on U251 CNS it was 31.1%; in the test on PC-3 prostate, 63.5%. The growth with SK-MEL-5 melanoma was 20.5%; in the test on UACC-62 melanoma, 34.6%; with LOX IMVI melanoma it was 25.6%; in the test with SK-MEL-28 melanoma, 39.4%.
In the case of `COc1ccc(CNc2c3ccccc3nc3ccccc23)cc1F`, the growth in the test on HCT-15 colon was 11%; in the test on HT29 colon, 12.2%; in the test with SNB-75 CNS, 42.5%; in the test with SNB-19 CNS it was 28%; in the test with U251 CNS it was 26.9%; in the test with PC-3 prostate it was 30.4%. The growth was 36.5% in the test with SK-MEL-5 melanoma, 42.4% in the test on UACC-62 melanoma, 1.25% (active) in the test with LOX IMVI melanoma and 46.7% in the test with SK-MEL-28 melanoma.
For the molecule `O=C(Nc1cccc(N=Cc2c(O)ccc3ccccc23)c1)c1ccccc1`, the growth in the test with HCT-15 colon is 93.6%; in the test on HT29 colon, 90.9%; in the test on SNB-75 CNS it was 77.9%; in the test on SNB-19 CNS, 101%; in the test with U251 CNS, 92.6%; in the test with PC-3 prostate, 86.9%. In addition, the growth in the test on SK-MEL-5 melanoma was 91.3%; in the test with UACC-62 melanoma, 94.4%; with LOX IMVI melanoma, 96.1%; with SK-MEL-28 melanoma, 107%.
As to `O=c1oc2ccccc2cc1-c1cc(-c2ccc(-c3cc(-c4cc5ccccc5oc4=O)nc(-c4cc5ccccc5oc4=O)c3)cc2)cc(-c2cc3ccccc3oc2=O)n1`, the growth in the test with HCT-15 colon is 103%; in the test on HT29 colon, 108%; in the test on SNB-75 CNS, 97.5%; in the test on SNB-19 CNS it was 96.9%; in the test on U251 CNS it was 99.6%; in the test on PC-3 prostate, 101%. In addition, the growth in the test with SK-MEL-5 melanoma is 101%; with UACC-62 melanoma, 99.1%; in the test on LOX IMVI melanoma, 102%; in the test with SK-MEL-28 melanoma, 108%.
Turning to `Cc1ccc(Nc2cc(Cl)c([N+](=O)[O-])cc2[N+](=O)[O-])cc1`, the growth in the test on HCT-15 colon was 16.8%; in the test on HT29 colon, 3.12% (active); in the test on SNB-75 CNS, 96%; in the test on SNB-19 CNS, 85.8%; in the test on U251 CNS, 25.8%; in the test on PC-3 prostate, 55.3%. For the same molecule, the growth in the test with SK-MEL-5 melanoma is 53.6%; in the test with UACC-62 melanoma, 48.7%; in the test on LOX IMVI melanoma, 9.04% (active); with SK-MEL-28 melanoma it was 71.5%.
For `O=C(Nc1cccc(Cl)c1)Nc1ccccc1Cl`, the growth in the test on HCT-15 colon is 93.6%; in the test on HT29 colon, 80.8%; in the test with SNB-75 CNS it was 89.4%; in the test with SNB-19 CNS, 102%; in the test on U251 CNS, 87.3%; with PC-3 prostate it was 57.1%. Also, the growth is 102% in the test with SK-MEL-5 melanoma, 63.7% in the test with UACC-62 melanoma, 89.1% with LOX IMVI melanoma and 95.4% in the test on SK-MEL-28 melanoma.
For `COc1ccc(/C=C/c2nc3ccccc3c(=O)n2-c2ccc(C#Cc3ccc(C(C)(C)C)cc3)cc2C)c(OC)c1`, the growth with HCT-15 colon was 59.3%; in the test with HT29 colon, 78%; with SNB-75 CNS, 99.4%; in the test with SNB-19 CNS, 105%; in the test with U251 CNS, 75.3%; with PC-3 prostate it was 53%. For the same molecule, the growth with SK-MEL-5 melanoma is 69.7%; in the test on UACC-62 melanoma, 72.6%; with LOX IMVI melanoma, 80%; in the test on SK-MEL-28 melanoma, 109%.

Source of the values: PubChem BioAssay (NCI).
